According to PubChem BioAssay (NCI):
This is part of a sample that, as a whole, favours compounds with a hit. Of some 79,000 tested, about 15% had one in any assay. Values without a mark were called inactive. Active and inactive are the calls of the source. No stated cut-off is given here; in the data, active means growth inhibition above about 70%; inactive means the rest. Where a SMILES comes first, the peptide text is derived from it. The star is where a group is joined. Trt = c1ccc(C(c2ccccc2)(c2ccccc2)*)cc1; OtBu = CC(C)(C)O*

experiment: NCI Yeast Anticancer Drug Screen. Data for the mlh1 rad18 strain (AID 175); conditions: S. cerevisiae mlh1 rad18 strain growth inhibition; at 50.0 µM (retest, dose inferred, filed as 5.0); stronger effect = higher value
In short: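 Compound-treated yeast growth, normalised to vehicle controls. Strain bears defined DNA repair mutations.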

SMILES | growth inhibition
Cc1ccc(C2=CC(=O)/C(=C\C(=O)c3ccc(Cl)cc3)O2)cc1 | 37%
CC1(c2ccc(S(=O)(=O)c3ccccc3)cc2)OC(=O)C=CC1=O (configuration not stated) | 99% (active)
CCCc1cc(-c2ccc(O)c(CCC)c2)ccc1O | 99% (active)
CCOC(=O)N1c2ccc3ccccc3c2C=CC1C#N (configuration not stated) | -6%
N#CNc1nc(N)c(-c2ccc(Cl)cc2)c(C(=O)Nc2ccc(Cl)c(Cl)c2)n1 | -2%
O=c1c(Cl)c(Cl)oc(Cl)c1Cl | 98% (active)
O=c1nc(-c2ccccc2)cc(-c2ccccc2O)[nH]1 | 68%
O=C(Cc1nc2ccccc2s1)C(=O)Nc1ccc(Cl)cc1 | 7%
c1ccc(OCC2c3ccccc3Nc3ccccc32)cc1 | 95% (active)
CCN(C(=O)C(F)(F)F)c1ccc2c(c1)C(=O)c1ccccc1-2 | 60%
Cc1cc2oc3c(ccc(=O)n3C)c(=O)c2c(C)c1Cl | 48%
O=C(CC(O)(C(F)(F)F)C(F)(F)F)C(c1ccccc1)C(O)(C(F)(F)F)C(F)(F)F (configuration not stated) | 93% (active)
O=S(=O)(Sc1ccccc1)C(c1ccccc1)c1ccccc1 | 72% (active)
COc1ccc2c3c(ccc2c1)NC(C(=O)O)CC3 (configuration not stated) | 87% (active)
N#CSc1ccc2nc(NCO)sc2c1 | 97% (active)
CC(CN(C)C)C(=O)c1cn(C)c2ccccc12 (configuration not stated) | 1%
Cc1cc(Cl)nc2ccc(Cc3ccc4nc(Cl)cc(C)c4c3)cc12 | 12%
COc1ccc2c(c1)CN([C@@H](C)[C@H]1CC[C@H]3[C@@H]4CC[C@H]5C[C@@H](O)CC[C@]5(C)[C@H]4CC[C@]13C)CO2 | 99% (active)
FC(F)(F)c1nc(Cl)nc2nc[nH]c12 | -8%
CC(C)C1COC(c2ccc3ccccc3c2-c2c(O[Si](C)(C)C(C)(C)C)ccc3ccccc23)=N1 (configuration not stated) | 4%
COc1cc2c(c(C3C(=O)N(C)c4ccc(Br)cc43)c1OC)OCO2 (configuration not stated) | 10%
c1ccc2c3[nH]c(c2c1)=Nc1ccc(cc1)-c1nc2ccc(cc2o1)N=c1[nH]c(c2ccccc12)=Nc1ccc2nc(oc2c1)-c1ccc(cc1)N=3 | 93% (active)
c1ccc2nc3ccccc3nc2c1 | 65%

same assay, conditions: S. cerevisiae mlh1 rad18 strain growth inhibition; at 50.0 µM; stronger effect = higher value

SMILES | growth inhibition
CCOC(=O)C(=N\Nc1cccc(C)c1C)/C(C)=N\NC(N)=S | 81.1% (active)
CCN(CC)CCNc1ccc(C)c2oc3ccc(O)cc3c(=O)c12 | 95.8% (active)
O=C1C(C=NC(=S)c2ccccc2)=C(O)c2ccccc21 | 6.45%
CCOC(=O)Cc1csc(/N=C\c2c(O)c3ccccc3oc2=O)n1 | 41.4%
CC(C)(CCCCC(C)(C)NCC1COc2ccccc2O1)NCC1COc2ccccc2O1 (configuration not stated) | 96.2% (active)
O=C1OC(c2ccc(O)cc2)=C(c2ccccc2)C1c1ccccc1 (configuration not stated) | 99.5% (active)
O=C(c1ccccc1)C(Br)CCCC(Br)C(=O)c1ccccc1 (configuration not stated) | 95.5% (active)
CCC(c1ccc(O)cc1)C(O)(CC)c1ccc(O)cc1 (configuration not stated) | 14.3%
Cn1cnc2[nH]c(Cl)nc(=S)c21 | 15.6%
O=C(NCCN1CCCC1)c1cn2c(ccc3sc4ccccc4c(=O)c32)n1 | 20.4%
CC(C)(C)OC(=O)CNC(=O)C(Cc1ccccc1)NC(=O)C(N)CSC(c1ccccc1)(c1ccccc1)c1ccccc1 (stereo not drawn) (H-Cys(Trt)-Phe-Gly-OtBu; configuration not given here) | 73.3% (active)
C/C(=N/NC(N)=S)C(CN(C)C)C(C1=C(O)c2ccccc2OC1)c1ccccc1 (configuration not stated) | 66.8%
O=C(CC(=O)c1ccccc1)CC(=O)c1ccccc1Br | 96.5% (active)
O=C1OC2(c3ccccc31)c1cc(I)c(O)c(I)c1Oc1c2cc(I)c(O)c1I | 98.7% (active)
Nc1cc(Cl)c2c(c1)Cc1ccccc1-2 | 86.8% (active)
C1=Cc2ccccc2/C1=C/c1ccccc1 | 91.2% (active)
Cc1ccc(C2=CC(=O)/C(=C\C(=O)c3ccc(Cl)cc3)O2)cc1 | 58%
CC1(c2ccc(S(=O)(=O)c3ccccc3)cc2)OC(=O)C=CC1=O (configuration not stated) | 99.5% (active)
CCCc1cc(-c2ccc(O)c(CCC)c2)ccc1O | 99.2% (active)
CCOC(=O)N1c2ccc3ccccc3c2C=CC1C#N (configuration not stated) | 94.7% (active)

SMILES | growth inhibition
N#CNc1nc(N)c(-c2ccc(Cl)cc2)c(C(=O)Nc2ccc(Cl)c(Cl)c2)n1 | -22.4%
O=c1c(Cl)c(Cl)oc(Cl)c1Cl | 97.2% (active)
O=c1nc(-c2ccccc2)cc(-c2ccccc2O)[nH]1 | 33.5%
O=C(Cc1nc2ccccc2s1)C(=O)Nc1ccc(Cl)cc1 | 3.3%
c1ccc(OCC2c3ccccc3Nc3ccccc32)cc1 | 67.2%
CCN(C(=O)C(F)(F)F)c1ccc2c(c1)C(=O)c1ccccc1-2 | 10%
Cc1cc2oc3c(ccc(=O)n3C)c(=O)c2c(C)c1Cl | 17.9%
O=C(CC(O)(C(F)(F)F)C(F)(F)F)C(c1ccccc1)C(O)(C(F)(F)F)C(F)(F)F (configuration not stated) | 93.6% (active)
O=S(=O)(Sc1ccccc1)C(c1ccccc1)c1ccccc1 | 6.85%
COc1ccc2c3c(ccc2c1)NC(C(=O)O)CC3 (configuration not stated) | 61.1%
N#CSc1ccc2nc(NCO)sc2c1 | 99.1% (active)
CC(CN(C)C)C(=O)c1cn(C)c2ccccc12 (configuration not stated) | 70.2% (active)
Cc1cc(Cl)nc2ccc(Cc3ccc4nc(Cl)cc(C)c4c3)cc12 | 37.8%
COc1ccc2c(c1)CN([C@@H](C)[C@H]1CC[C@H]3[C@@H]4CC[C@H]5C[C@@H](O)CC[C@]5(C)[C@H]4CC[C@]13C)CO2 | 98.4% (active)
FC(F)(F)c1nc(Cl)nc2nc[nH]c12 | -4.75%
CC(C)C1COC(c2ccc3ccccc3c2-c2c(O[Si](C)(C)C(C)(C)C)ccc3ccccc23)=N1 (configuration not stated) | 91.2% (active)
COc1cc2c(c(C3C(=O)N(C)c4ccc(Br)cc43)c1OC)OCO2 (configuration not stated) | 8.55%
c1ccc2c3[nH]c(c2c1)=Nc1ccc(cc1)-c1nc2ccc(cc2o1)N=c1[nH]c(c2ccccc12)=Nc1ccc2nc(oc2c1)-c1ccc(cc1)N=3 | 88.6% (active)
c1ccc2nc3ccccc3nc2c1 | 75% (active)
